Screens: PubChem BioAssay, National Center for Advancing Translational Sciences (NCATS)
This is a sample that favours compounds with a hit; in the whole collection about 2.6% have one here.
Cruzain inh Det – qHTS Assay for Promiscuous and Specific Inhibitors of Cruzain (with detergent). purified cruzain, Z-FR-AMC fluorescence, 0.01% Triton. Potency, µM, inactives show max response, negative = inhibition, actives largely listed as inhibitors. 200,000 compounds, 0.43% hits. AID 1478, 2009;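 further: plate controls were neutral wells for no effect and buffer without enzyme for full effect; nearly all actives have a fitted effect of over 40% in size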
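In this qHTS format, compounds are incubated with 1.5 nM cruzain for 15 min at room temperature before 2 uM Z-FR-AMC is added. Release of AMC is followed at 360/450 nm, and progress is taken as the 60 s fluorescence difference.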
Cruzain noTriton – qHTS Assay for Promiscuous and Specific Inhibitors of Cruzain (without detergent). Potency, µM, for inactives: max response, negative = inhibition, hits mostly inhibitors. 200,000 compounds, 2.3% hits. Cruzipain (Trypanosoma cruzi), P25779. purified cruzain, Z-FR-AMC fluorescence, no detergent;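 further: plate controls were enzyme without inhibitor for no effect and buffer without enzyme for full effect; nearly all actives have a fitted effect of over 40% in size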
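Purified cruzain at 1.5 nM, pre-incubated 15 min with compound at room temperature in 100 mM sodium acetate pH 5.5, 5 mM DTT, 0.00005% Triton X-100. Reaction started with 2 uM Z-FR-AMC; AMC fluorescence increase over 60 s gives rate.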
Papain inh – qHTS Assay for Inhibitors of Papain: Counterscreen for Cruzain Assay | shares compounds with Cruzain inh Det | 410 compounds, 41% hits | purified papain, Z-FR-AMC fluorescence cleavage | AID 2161, 2009 | Potency, µM, without a hit: max response, negative = inhibition, actives largely listed as inhibitors;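 further: 0% = no-compound wells and -100% = no-enzyme wells; nearly all actives have a fitted effect of over 35% in size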
Target sequence (P00784 whole entry, looked up): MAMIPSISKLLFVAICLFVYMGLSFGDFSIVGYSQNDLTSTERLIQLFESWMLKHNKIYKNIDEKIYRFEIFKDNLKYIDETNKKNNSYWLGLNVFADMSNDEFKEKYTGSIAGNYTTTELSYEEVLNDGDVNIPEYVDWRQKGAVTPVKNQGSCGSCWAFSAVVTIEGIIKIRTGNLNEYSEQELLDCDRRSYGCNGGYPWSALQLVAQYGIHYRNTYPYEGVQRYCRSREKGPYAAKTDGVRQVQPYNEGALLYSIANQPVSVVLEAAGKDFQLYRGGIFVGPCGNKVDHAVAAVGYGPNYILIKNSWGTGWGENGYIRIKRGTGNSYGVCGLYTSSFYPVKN
Numbers without * were called inactive; ? = inconclusive; / = not tested or not shown. The call rests on the fitted dose curve; in most records, active means well fitted curve in the direction sought with a large enough effect; inconclusive means small, poorly fitted or top-dose-only effect, or another doubt; inactive means no such curve, though single readings can be large; an effect the other way counts as inactive or inconclusive. Potency means the concentration at half of the fitted maximal effect.

SMILES | Cruzain inh Det | Cruzain noTriton | Papain inh
Cc1ccccc1OCCn1c(CCNC(=O)C2CCCCC2)nc2ccccc21 | 1.4µM* | -2% | -3%
C=CCCCC | -5% | 1% | /
COc1cccc(NC(=O)c2ccc3nc(Cc4ccccc4)oc3c2)c1 | -6% | -2% | /
O=[N+]([O-])c1ccc2c(N=Nc3ccc4ccccc4c3O)c(O)cc(S(=O)(=O)O)c2c1 | -27% | 11% | /
Cc1cc(Cl)ccc1NC(=O)CCS(=O)(=O)c1cc2c(cc1C)NC(=O)CO2 | -1% | -3% | /
CCc1ccc(OCCCCn2c(CCNC(=O)C3CCCCC3)nc3ccccc32)cc1 | / | / | 22µM*
COc1ccc(NC(=O)CSc2nnc(NC(=O)Nc3ccccc3)s2)cc1OC | -2% | 9% | /
CCC(c1nnnn1Cc1ccccc1)N(Cc1ccccc1)Cc1cc2cc(C)ccc2[nH]c1=O (configuration not stated) | / | / | -6%
C=C[C@]1(C)Cc2occ(C)c2C[C@H]1C(=C)C(=O)O | 0% | -4% | /
CC(C)c1ccc(NS(=O)(=O)c2ccc3[nH]cc(C(=O)NCCc4ccccc4)c(=O)c3c2)cc1 | 1% | 7% | /
Cc1ccc2[nH]c(=O)c(CN(Cc3ccco3)Cc3nnnn3Cc3ccco3)cc2c1 | / | / | -3%
O=C(c1ccc2c(c1)N(Cc1cccc(F)c1)C(=O)c1ccccc1S2)N1CCCC1 | -7% | ? | /
Cc1cc(OC(C)C(=O)Nc2cccc(-c3nc4ccccc4o3)c2)cc(C)c1Cl (configuration not stated) | -3% | -25% | /
COc1ccccc1C(=O)Nc1ccc(C(=O)OCc2cc(=O)n3nc(C4CC4)sc3n2)cc1 | 0% | 7% | /
O=C1CCSc2cccc3cccc(c23)N1 | -4% | -7% | /
